# Test results taken from publication PMC4336329 (PLoS ONE, 2015).
# Among all 310,000 compounds or so, about 14,000 (4.5%) showed an effect of 50% or more. The effect is printed as a negative number. What follows is part of a selection rich in strong results, with near analogues and random picks from the rest.
# Target: human ether-à-go-go-related gene (hERG) potassium channel (human, UniProt Q12809)
# Experiment: primary screen, population patch clamp on CHO cells stably expressing hERG; higher = less effect of the substance
# 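Also: peak tail current of the secondary pulse compared with the same well before compound.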
# Chain of human ether-à-go-go-related gene (hERG) potassium channel (Q12809 whole entry, looked up): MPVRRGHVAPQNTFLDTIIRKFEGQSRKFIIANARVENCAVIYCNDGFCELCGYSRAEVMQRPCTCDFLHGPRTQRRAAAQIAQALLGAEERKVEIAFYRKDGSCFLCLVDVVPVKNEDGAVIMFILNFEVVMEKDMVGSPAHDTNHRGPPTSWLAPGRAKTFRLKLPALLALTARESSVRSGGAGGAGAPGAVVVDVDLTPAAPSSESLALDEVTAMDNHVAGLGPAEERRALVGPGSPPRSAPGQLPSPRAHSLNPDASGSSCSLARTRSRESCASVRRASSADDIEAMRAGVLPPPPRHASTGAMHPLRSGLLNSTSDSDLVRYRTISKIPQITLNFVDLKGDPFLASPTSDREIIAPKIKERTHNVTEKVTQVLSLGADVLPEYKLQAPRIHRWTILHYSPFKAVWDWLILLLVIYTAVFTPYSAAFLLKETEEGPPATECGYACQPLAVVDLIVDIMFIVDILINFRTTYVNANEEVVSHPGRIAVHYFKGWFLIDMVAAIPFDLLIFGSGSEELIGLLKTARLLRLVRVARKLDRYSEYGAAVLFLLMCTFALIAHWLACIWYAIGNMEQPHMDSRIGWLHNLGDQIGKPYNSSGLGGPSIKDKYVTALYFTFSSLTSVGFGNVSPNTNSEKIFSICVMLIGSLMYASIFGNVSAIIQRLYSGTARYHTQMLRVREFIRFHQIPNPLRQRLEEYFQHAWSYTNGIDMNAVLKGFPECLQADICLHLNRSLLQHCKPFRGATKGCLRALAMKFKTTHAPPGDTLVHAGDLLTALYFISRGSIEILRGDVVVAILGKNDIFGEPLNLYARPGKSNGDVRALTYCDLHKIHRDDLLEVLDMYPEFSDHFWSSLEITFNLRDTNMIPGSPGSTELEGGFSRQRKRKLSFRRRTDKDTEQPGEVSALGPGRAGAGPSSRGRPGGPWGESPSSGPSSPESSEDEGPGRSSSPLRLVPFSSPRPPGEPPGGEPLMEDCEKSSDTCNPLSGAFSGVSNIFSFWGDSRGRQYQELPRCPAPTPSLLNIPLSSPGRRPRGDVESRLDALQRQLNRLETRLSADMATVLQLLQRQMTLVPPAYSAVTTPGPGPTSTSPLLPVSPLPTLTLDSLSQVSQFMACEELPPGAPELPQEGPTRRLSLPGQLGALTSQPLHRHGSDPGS
row,SMILES,"hERG current change (%, negative = inhibition) at 10uM"
1,CC(C)CC(=O)Nc1nnc(SCC(=O)NCc2ccc3c(c2)OCO3)s1,17.7%
2,CN1CCN(CCCN(Cc2ccco2)C(=S)Nc2ccc(Cl)cc2)CC1,-69.6%
3,CCN(CC)c1ccc(CNc2nc3ccccc3n2CCN2CCOCC2)cc1,-79.5%
4,O=C1CSC(c2ccccc2)N1CC(O)c1ccc([N+](=O)[O-])cc1 (stereo not shown),-12.1%
5,Cc1nc(N=C(N)N)nc2ccccc12,23.6%
6,CCC(=O)N1CCN(c2ccc(OC)cc2[N+](=O)[O-])CC1,-19.5%
7,COc1ccccc1C1Nc2cccc3cccc(c23)N1,-50.7%
8,O=C(CSc1nc(-c2cccs2)nc2ccccc12)NC1CCS(=O)(=O)C1 (stereo not shown),6.45%
9,COc1ccc(CCNC(=O)CCCn2c(SCC#N)nc3ccccc3c2=O)cc1OC,-12.7%
10,Nc1c(C(=O)NCc2ccccc2)c2nc3ccccc3nc2n1-c1ccc2c(c1)OCO2,5.58%
11,S=C(NC1CCCCC1)N(CCc1nc2ccccc2[nH]1)C1CCCC1,4.83%
12,O=C(CSc1nc2ccsc2c(=O)n1Cc1ccccc1)NCC1CCCO1 (stereo not shown),-25.7%
13,Cc1cc(S(=O)(=O)N2CCC(N3CCCCC3)CC2)ccc1-n1cnnn1,-1.17%
14,CCN(CC(=O)NCc1cccs1)C(=O)CCC(=O)c1ccc(C)cc1,-46.9%
15,Cl.O=C(NCC(c1cccs1)N1CCOCC1)c1cc2ccccc2o1 (stereo not shown),-15.7%
16,Nc1c(C(=O)NCCN2CCOCC2)c2nc3ccccc3nc2n1Cc1ccccc1,1.38%
17,O=C(NCc1ccccc1)N1CCC(n2cnc3cc(F)ccc32)CC1,-64.3%
18,O=C(c1ccc2c(c1)OCO2)C1CCCN(C(=O)NCc2ccccc2)C1 (stereo not shown),-14.3%
19,COC(=O)CCCC1=CC2=C(c3ccccc3)C(=O)C(C)(OC(=O)C3CCCC3)C(=O)C2=CN1CC1CC1 (stereo not shown),-39.9%
20,FC(F)(F)c1cccc(-c2cc(C3CCNCC3)[nH]n2)c1,-44.3%
21,C[C@]1(C(=O)NCCCNc2ncc(C(F)(F)F)cc2Cl)C=C[C@@H](Cc2ccccc2)N1C(=O)c1ccccc1,7.01%
22,O=C(Cc1ccccc1F)OCC(=O)N1CCN(C(=O)c2ccco2)CC1,-22.6%

row,SMILES,"hERG current change (%, negative = inhibition) at 10uM"
1,C=CCc1ccccc1OCC(O)CN1CCN(c2ccc(C)cc2)CC1 (stereo not shown),-44.7%
2,C=CCc1ccc(OCCCCCN2CCOCC2)c(OC)c1.O=C(O)C(=O)O,-18.1%
3,Cc1c(C(=O)N2CCCCC2)nn(-c2ccc(Cl)cc2)c(=O)c1C#N,-17.5%
4,OC1(c2ccc(Cl)cc2)CN(c2ccccc2)C2=[N+]1CCS2.[Br-] (stereo not shown),-50.4%
5,COC(=O)c1ccc(C2c3[nH]c4ccccc4c3C[C@H]3C(=O)N(C4CCN(Cc5ccccc5)CC4)CC(=O)N23)cc1 (stereo partly shown),-10%
6,CCOC(=O)c1sc(N(Cc2ccccc2)C(=O)CN2C(=O)CN(C)C2=O)nc1C,-59%
7,CCOC(=O)N1CCN(CC(O)COc2ccc(-c3ccccc3)cc2)CC1.Cl (stereo not shown),-60.3%
8,CCn1cc(C(=O)NCc2ccco2)c(=O)c2ccc(C)nc21,16.9%
9,O=[N+]([O-])c1ccc(-c2cc(-c3ccc(Cl)cc3)n[nH]2)cc1,-4.49%
10,CC(C)C(=O)Nc1ccc2c(c1)nc(CCN1CCN(c3ccccc3)CC1)n2C,-40.4%
11,Cc1cc(S(=O)(=O)NCCCN2CCOCC2)c(Cl)cc1Cl,-13.1%
12,O=C(NCC1CCCCC1)c1cccc(Br)c1,-3.31%
13,CCOC(=O)c1[nH]c(C)c(C(=O)OCC(=O)N(C)C2CCS(=O)(=O)C2)c1C (stereo not shown),29%
14,O=C(CSc1n[nH]c(=O)n1-c1cccnc1)N1CCOCC1,12%
15,COc1ccc(C(=O)N/N=C/c2sc(=O)n(Cc3cccc(C(=O)O)c3)c2Cl)cc1,-1.9%
16,COc1ccc(CN2CCCC(C(=O)c3ccc(SC)cc3)C2)cc1Cn1cccn1 (stereo not shown),-80.3%
17,CC1CCc2c(C(=O)NCc3ccco3)csc2C1 (stereo not shown),-8.96%
18,COc1cc(OC)cc(-c2nnc(SCC(=O)N3c4ccccc4Sc4ccccc43)o2)c1,15.3%
19,CN1C[C@H](C(=O)N[C@]2(C)O[C@@]3(O)[C@@H]4CCCN4C(=O)[C@H](Cc4ccccc4)N3C2=O)CC2c3cccc4[nH]cc(c34)C[C@H]21.O=C(O)C(O)C(O)C(=O)O (stereo partly shown),2.03%
20,Cl.OCCNc1nc(Nc2ccc(Cl)c(Cl)c2)nc2ccccc12,14.5%
21,COc1ccc(N2CCN(C(=O)Cn3cnc4c3c(=O)n(C)c(=O)n4C)CC2)cc1,5.48%
22,CCc1nnc(NC(=O)CCC(=O)NC2CCCCC2)s1,15.8%

row,SMILES,"hERG current change (%, negative = inhibition) at 10uM"
1,CC(C)=CCN1CCN(C/C(Cl)=C/c2ccccc2)CC1CCO (stereo not shown),-26.9%
2,COc1cccc(NC(=O)c2ccc(S(=O)(=O)NCc3cccnc3)cc2)c1,-0.62%
3,CN(Cc1ccccc1)Cc1nc2c(c(=O)n(C)c(=O)n2C)n1Cc1ccccc1Cl,-5.6%
4,C=C[C@H]1CN2CC[C@H]1C[C@@H]2[C@@H](O)c1ccnc2ccccc12,-57.1%
5,COc1ccc(CNC(=O)CC23CC4CC(CC(C4)C2)C3)cc1,20.4%
6,CCN1CCN(C(=O)C2CCN(C(=O)c3cc4sccc4n3CC)CC2)CC1,-2.39%
7,O=C(c1cn(-c2ccccc2)nc1-c1cccnc1)N1CCN(S(=O)(=O)c2ccccc2F)CC1,-70.5%
8,O=C(COc1ccc(Br)cc1)N1CCN(c2ncccn2)CC1,-83.7%
9,O=C(CN1C(=O)c2ccccc2C1=O)Nc1cc(C(=O)O)cc(C(=O)O)c1,7.72%
10,CCN1CCc2nc(NC(=O)c3cc(F)c(F)cc3Cl)sc2C1,-34.2%
11,O=C(CN1CCCCCC1)Nc1ccccc1Cl,6.75%
12,Cc1cccc(C)c1NC(=O)/C(C#N)=C/c1ccsc1,-13.2%
13,COCCn1c(SCC(=O)Nc2cc(C(C)(C)C)nn2-c2ccccc2)nc2ccccc2c1=O,-4.39%
14,CCCCCn1c(N2CCN(Cc3ccccc3)CC2)nc2c1c(=O)[nH]c(=O)n2C,-74.8%
15,CCOC(=O)C(Cc1ccccc1)(NC(C)=O)C(=O)OCC,7.61%
16,Cc1nc2ccc(NC(=O)c3ccc(Cl)c(S(=O)(=O)N(C)c4ccccc4)c3)cc2s1,10.3%
17,CCC1CCCN1Cn1cnc2c([nH]c3ccccc32)c1=O (stereo not shown),-62.1%
18,Cc1ccc(S(=O)(=O)NCc2ccc(C(=O)NCCN(Cc3ccccc3)C(C)C)cc2)cc1,-36.4%
19,Cn1c(=O)c2c(ncn2CC(=O)N2CCN(c3cccc(Cl)c3)CC2)n(C)c1=O,-64.2%
20,CN1CCc2nc(SC(C(=O)O)c3ccccc3)c(C#N)c(-c3cccs3)c2C1 (stereo not shown),19.4%
21,CCOC(=O)N1CCC(N2CC34C=CC(O3)C(C(=O)Nc3ccc(OCC)cc3)C4C2=O)CC1 (stereo not shown),-18.7%
22,CCOc1ccc(-c2cc(C(=O)N3CCN(c4ccccn4)CC3)c3ccccc3n2)cc1,2.79%

row,SMILES,"hERG current change (%, negative = inhibition) at 10uM"
1,CCCCn1c(=O)n(CC(=O)Nc2ccc(C)c(Cl)c2)c(=O)c2c1ncn2Cc1ccco1,-6.22%
2,CCOC(=O)C(=O)N=Nc1c(O)n(C)c2ccccc12,18.9%
3,O=c1[nH]c(=O)n(CCC2=CCCCC2)c(O)c1C=NCCN1CCNCC1,-11.7%
4,COc1ccc(C(=O)N(C)CCCC2CCCC2)cc1OC1CCN(C(C)=O)CC1,-32.2%
5,N/C(=N\OC(=O)c1ccccc1)c1ccn[nH]1,-1.07%
6,COc1ccccc1/C=C/C(=O)NCC(=O)N/N=C(/C)c1ccco1,7.74%
7,CCN(CC)C(=O)C1CCCN(c2ccc([N+](=O)[O-])cc2/C=N/NC(=O)c2cccc(O)c2)C1 (stereo not shown),-16.9%
8,CN1CCN(CCOCCOc2ccc(Br)cc2Cl)CC1.O=C(O)C(=O)O,-14.2%
9,CN(CC(=O)N1CCN(c2ccccn2)CC1)S(=O)(=O)c1cccc2nsnc12,-23.6%
10,COCCCN1CN(S(=O)(=O)c2ccc(Cl)cc2)c2nc3ccccc3nc21,-32.7%
11,COc1cc2c(cc1OC)/C(=C/c1ccc(Cl)cc1)C(=O)OC2,-36.4%
12,OC1(c2ccc(F)cc2)CN(c2ccccc2)C2=[N+]1CCS2.[Br-] (stereo not shown),-13.9%
13,CCc1ccc(N2CC(C(=O)N3CCN(c4ccccn4)CC3)CC2=O)cc1 (stereo not shown),-24.3%
14,COc1ccc(OCc2cc(C(=O)N3CCC(OC)CC3)no2)c2ccccc12,14.4%
15,O=C(NCC1CC1)[C@@H]1C[C@H]1[C@@H](NP(=O)(c1ccccc1)c1ccccc1)c1ccccc1,-13.9%
16,CNC(=O)c1sc(-c2cccnc2)nc1C,-34.7%
17,O=C(O)c1cccc(Oc2ncnc3sc4c(c23)CCCC4)c1,34.5%
18,Cc1occc1-c1nnc(SCC(=O)NC2CCCC2)n1-c1ccccc1,-74.8%
19,Cc1ccc2nc3c(cc(C#N)c(=N)n3Cc3cccnc3)c(=O)n2c1,-60.4%
